Among the data in ChEMBL document CHEMBL4513216, “Probing the Open Global Health Chemical Diversity Library for Multistage-Active Starting Points for Next-Generation Antimalarials” (ACS Infect Dis, 2020) are INHIBITION values, retold here.

The whole screen tested about 69,000 compounds, of which about 8,600 (12%) showed an effect of 50% or more. This excerpt belongs to a sample that is enriched for strong results.

This assay deals with Plasmodium berghei. In words: Screen against P. berghei liver stage (PbLuc), transformed with Luciferase, at 10uM. Format: functional, HepG2. To be noted: tested at 10 uM.
Turning to `CC(=O)Nc1c(C)cnn1Cc1cc(F)ccc1F`, the INHIBITION is reported as -8.21%.
Regarding `COCCNC(=O)c1ccc2c(=O)n3c(nc2c1)CCCCC3`, the INHIBITION was 40.8%.
For the molecule `Cc1cccc(-c2nc(N)nc3c2CN(C(=O)c2cc(C)n[nH]2)C3C)c1` (stereo not drawn), the INHIBITION is recorded as 58.9%.
In the case of `Cc1cc(C)c(CNC(=O)N2CCN(c3nccs3)CC2)c(=O)[nH]1` it was -5.6%; in that of `Cc1cccnc1CN(C)c1ncnc2[nH]ccc12`, -76.9%; in that of `COCc1ccccc1NCc1csc(NC(C)=O)n1`, 89%.
On to `NC(=O)CN1CCOCC(Cc2cccc(F)c2)C1` (stereo not drawn), for which the INHIBITION is listed as -44.2%.
In the case of `c1ccc(CN2CCC3(CC2)CN(c2ccccn2)CCO3)nc1`, the INHIBITION amounted to -6.97%.
In the case of `Cc1cc(=O)n(C)cc1NC(=O)Cc1ccc(C(F)(F)F)cc1`, the INHIBITION is given as 11.7%.
On to `CC(C)CN1C[C@H]2N(c3ncccn3)CCC[C@@]2(C(=O)NCC2CC2)C1`, for which the INHIBITION was found to be 56.6%.
`CCn1ccnc1CN1CCN(C(C)C(=O)NCc2ccco2)CC1` (stereo not drawn): the INHIBITION was 18.6%.
For `Cc1cc(S(=O)(=O)N(CC(N)=O)CC(C)C)ccc1Br` the value was 60.3%; for `Cc1nccn1CC1CCN(C(=O)c2ccccc2)CC1`, 67.4%; for `O=C1[C@@H]2CC[C@@H](CN(C3CCOCC3)C2)N1Cc1cscn1`, 33%.
For `CC(C)(C)CN1CCCC2(CCN(C(=O)c3ccc(O)nc3)C2)C1` (stereo not drawn) the value was 43.1%.
As to `CCCS(=O)(=O)N1CCC(NC(=O)c2cc(CC)c(C)s2)CC1`, the INHIBITION came out at 2.91%.
Regarding `Cn1ccc(-c2cc(C(=O)N3CCC(C(N)=O)CC3)c3ccccn23)n1`, the INHIBITION was -23.1%.
Regarding `Cc1nc(CN2CCCN(CCOc3ccc(C#N)cc3)CC2)no1`, the INHIBITION is 56.6%.
In the case of `CC(C)c1n[nH]c(C(=O)Nc2ccnn2C(C)C)c1Br`, the INHIBITION is on record as 88.5%.
On to `CCn1cc(CNCC(c2ccc(Cl)cc2)n2cccn2)cn1` (stereo not drawn), for which the INHIBITION worked out at 3.58%.
In the case of `Cc1nnc(C(C)Nc2cccc(COCCOC(C)C)c2)o1` (stereo not drawn) it was 21.5%; in that of `CC(C)N1CC2(CCC1=O)CCN(c1ccnc3ccccc13)CC2`, 20.5%; in that of `Cn1c(CN2CCCC2)nnc1C1CCCN(C(=O)N2CCOCC2)C1` (stereo not drawn), 5.78%.
Turning to `O=C(CC1CC1)N1CCC2(CCCN(CCOc3ccccc3)C2)C1` (stereo not drawn), the INHIBITION was 27.2%.
For the molecule `Cc1ncsc1C(=O)NCCN1CCCCCC1=O`, the INHIBITION came to 25.4%.
Consider `CN(C)CCCN(Cc1cnn(C)c1)Cc1ccco1`, for which the INHIBITION amounted to -9.35%.
In the case of `O=C(c1cccc(N2CCCC2=O)c1)N1CCCC(n2cccn2)C1` (stereo not drawn) it was -21.35%; in that of `COCC(=O)Nc1ccc(N2CCC(OC)CC2)c(C(F)(F)F)c1`, 30.3%.
In the case of `CCc1cc(CN(C)C(=O)CN2CC(c3ccccc3)CC2=O)on1` (stereo not drawn) it was 9.91%; in that of `CS(=O)(=O)N1CCN(Cc2csc(-c3ncccn3)n2)CC1`, 56.8%.
For the molecule `CC1CN(c2cc(CNCc3cccc4c3OCCO4)ccn2)CCO1` (stereo not drawn), the INHIBITION turned out to be -26.2%.
Turning to `CCN(Cc1ccccc1)Cc1nc2c(cnn2C)c(=O)[nH]1`, the INHIBITION is -51.5%.
With `CNC(=O)c1cn[nH]c1C1(C)CCCN(Cc2nccn2C(C)C)C1` (stereo not drawn), the INHIBITION turned out to be 46%.
For `N#Cc1ccc(C(=O)N2CC[C@H]3[C@H]2CCN3CC2CC2)cc1` the value was 27.2%.
For `CCC(C)NS(=O)(=O)c1ccc(C(=O)NC2(C#N)CCC2)cc1` (stereo not drawn) the value was 3.13%; for `O=C(NC1COC2(CCN(Cc3ccccn3)CC2)C1)c1ccccn1` (stereo not drawn), -8.69%.
For `CCc1nc(C2CCCN2CCS(=O)(=O)c2ccccc2)no1` (stereo not drawn), the INHIBITION was 22.007%.
Take `COCCNc1nc2c(c(NCC3CCOC3)n1)CCNCC2` (stereo not drawn): the INHIBITION was 22.3%.
As for `CC1CCc2nc(NC(=O)CN(C)C(=O)c3ccco3)sc2C1` (stereo not drawn), the INHIBITION is recorded as 31.4%.
Turning to `Cn1cc(S(=O)(=O)N2CCN(S(=O)(=O)c3ccc(Br)s3)CC2)cn1`, the INHIBITION is 43.2%.
For `CC1(C)Cc2ccccc2-c2nc(NCCO)[nH]c(=O)c21`, the INHIBITION turned out to be -4.74%.
`CN1CCN(C[C@@H]2OC[C@H]3CN(Cc4ccsc4)CC[C@H]32)CC1`: the INHIBITION was determined as -13.3%.
As for `CN1CCCN(C(=O)c2cccn2-c2ccc3c(c2)OCCO3)CC1`, the INHIBITION worked out at 6.99%.
For `c1ccc(COC[C@H]2CC[C@H]3[C@H](CCN3Cc3cccnc3)O2)nc1` the value was 29.9%; for `CCc1ncc2c(n1)CN(C(=O)c1c(C)[nH]c(C(C)=O)c1C)C2`, 39.6%; for `c1ccc(-c2nnc3n2CCN(Cc2ccc4c(c2)OCCO4)C3)cc1`, 33.7%.
As for `Cc1cc(-c2nccs2)nc(C2CCN(Cc3ccncc3)CC2)n1`, the INHIBITION stood at 26.7%.
As to `CN(Cc1ccco1)C1CCC12CCN(C(=O)c1ccco1)CC2` (stereo not drawn), the INHIBITION is on record as -77.5%.
For the molecule `CCc1nnc(NC(=O)NCCN(C)C(=O)OC(C)(C)C)s1`, the INHIBITION was 1.98%.
Regarding `COCC(=O)Nc1cc(S(=O)(=O)C(F)(F)F)ccc1OC`, the INHIBITION worked out at 33.7%.
Take `CN1CCCC1c1cncc(C(=O)NCC2CC2)n1` (stereo not drawn): the INHIBITION was -80%.
For `CC(C)c1nc(C2CCCN(C(=O)c3cccc4c3OCO4)C2)no1` (stereo not drawn), the INHIBITION came to 42%.
Consider `O=C1CO[C@@H]2CN(S(=O)(=O)c3ccccc3F)C[C@H]2N1`, for which the INHIBITION is listed as 44.4%.
For `Cc1nc(COC[C@@H]2CC[C@H]3NCC[C@H]3O2)cs1` the value was 55.6%.
`Cn1cnc2cc(CCC(=O)Nc3nc[nH]n3)ccc21`: the INHIBITION was found to be 39.2%.
Take `CC(C)C(=O)NC1CCCN(C(=O)c2cc(Cl)ccc2O)C1` (stereo not drawn): the INHIBITION amounted to 18.2%.
For `CCn1cnnc1CNC(=O)c1ccc(Cl)cc1I`, the INHIBITION was found to be 44.1%.
In the case of `CCn1nc(C)c2c1cnn2CCNS(=O)(=O)c1ccccc1`, the INHIBITION was determined as -22.2%.
Regarding `CCOc1ccc(N(CC(=O)c2ccccc2)C2=NCCCCC2)cc1`, the INHIBITION came out at 68.7%.
Consider `Cc1cnc(C(=O)N2C[C@@H]3CC[C@H]2CN(Cc2cscn2)C3)[nH]1`, for which the INHIBITION worked out at 42.1%.
`CC(C)Cc1cc(NC(=O)c2cccnc2)n(C)n1`: the INHIBITION is -10.6%.
For `CC(=O)Nc1ncc(-c2ccc(C)cc2)[nH]1`, the INHIBITION is reported as 45.5%.
For `Cc1csc(CNC(=O)N(C)Cc2ccc([S+](C)[O-])cc2)n1` (stereo not drawn) the value was 20.6%; for `CN(Cc1nccs1)C1CCN(c2cccc(-c3cscn3)c2)CC1`, 63.6%; for `CC(C)(CO)CCCNC(=O)NC1(C)Cc2ccccc2C1`, 47.2%.
For `O=C(NCc1ccccc1OCC1CC1)C1CCOC1` (stereo not drawn), the INHIBITION stood at 56.5%.
For `COCC(C)(C#N)NC(=O)COc1ccccc1Br` (stereo not drawn) the value was -3.81%; for `Cc1cc(C)n(CC2CN(CC(=O)NC3CCOCC3)CCO2)n1` (stereo not drawn), 36.1%; for `CN(C)CC1CN(Cc2ccc3c(c2)OCO3)Cc2nccn2C1` (stereo not drawn), 43.8%.
On to `COc1ccccc1CC(=O)NCc1ccnc(NC2CC2)c1`, for which the INHIBITION is listed as 75.7%.
Regarding `Cc1nn(C)c(N2CCOCC2)c1CNC(C)c1cccs1` (stereo not drawn), the INHIBITION is listed as 16.9%.
In the case of `c1coc(CNCC2Cn3nncc3CO2)c1` (stereo not drawn), the INHIBITION was 62.9%.
Regarding `CCC(=O)NC1CCN(c2cccc(CC)c2)CC1`, the INHIBITION is 50.4%.
Consider `Cc1ccc(CN2CCc3c(COCC4CC4)nn(C)c3C2)s1`, for which the INHIBITION is given as 59.3%.
As for `CC(CN1CCOCC1)NC(=O)Nc1cccnc1-n1cccn1` (stereo not drawn), the INHIBITION is given as -31.1%.
Consider `Cc1cccnc1NC(=O)NC(CCO)C(C)(C)C` (stereo not drawn), for which the INHIBITION came out at 28.3%.
Turning to `CN(C)C(=O)CNC(=O)c1nc(C2CC2)n(-c2ccccc2Cl)n1`, the INHIBITION amounted to -20.8%.
For the molecule `Cn1ncc2c1C(COCC1CC1)CN(Cc1ccco1)C2` (stereo not drawn), the INHIBITION was 20.6%.
Consider `CC(C)Cn1cncc1-c1nc2c([nH]1)CC(C)(C)CNC2=O`, for which the INHIBITION is listed as -109%.
In the case of `O=C1NC2(CCN(CC(=O)N3CCOCC3)CC2)Nc2ccc(Br)cc21` it was 23.89%; in that of `Cc1ccc(CN2CC[C@H]3[C@H]2CCN3S(=O)(=O)C2CC2)s1`, 13.7%; in that of `CCCc1cnc(C)nc1N1CCC(Cc2ccc(CO)cc2)C1` (stereo not drawn), 75%.
Regarding `CN(C)CC(=O)N1CCC2(CCN(Cc3cccc(F)c3)CC2)C1`, the INHIBITION is listed as 9.97%.
For `CCS(=O)(=O)N1C[C@H]2CN(Cc3ccc(OC)cc3)C(=O)[C@H]2C1`, the INHIBITION was -12.2%.
Consider `CCO[C@H]1C[C@@H](O)C12CCN(C1CCN(c3ccccc3C)CC1)CC2`, for which the INHIBITION is 69.4%.
With `NC(=O)CN1CCc2c(Br)ccc(F)c2C1`, the INHIBITION is given as -15%.
For the molecule `c1cc(CN2CCCC2c2noc(C3CC3)n2)on1` (stereo not drawn), the INHIBITION is reported as 37.4%.
Regarding `Cc1nc2ccccc2nc1NCc1nnc2n1CCC2`, the INHIBITION came to 52.9%.
`CC(c1ccc(Cl)cc1)N1CCN(CCS(C)(=O)=O)CC1` (stereo not drawn): the INHIBITION is 48.5%.
For `CCN(C)c1ncnc2c1CCN(C(=O)c1ccccn1)CC2` the value was -54.5%; for `Cc1cc(C)n(C2CN(CCC(=O)NCCc3ccccc3)C2)n1`, 36.3%.
For the molecule `Cc1ocnc1C(=O)N1CCC2(CC1)c1nc[nH]c1CCN2CC(C)C`, the INHIBITION was found to be 47.4%.
Regarding `CC(=O)N1CCCN(C(=O)NC(C)Cn2ccnc2)CC1` (stereo not drawn), the INHIBITION is 24.2%.
For `Cc1nc(N2CCCC2)nc2c1CN(C(=O)N1CCOCC1)CC2` the value was 34.9%; for `Cc1ccccc1CC1(CO)CCCN(c2ncnc3sccc23)C1` (stereo not drawn), 87.9%.
Turning to `Cc1nn(C)c2cn(C(C)C(=O)NCc3ccccn3)nc12` (stereo not drawn), the INHIBITION was 55.7%.
For `Cn1cnnc1-c1ccnc(NCc2ccc(Br)cc2)c1` the value was 8.05%; for `CN(C[C@@H]1CCC[C@@H]2CN(Cc3cccnc3)C[C@@H]21)C1CC1`, -5.63%; for `CCCC(=O)N1CCC(c2nn(C)c(=O)n2-c2ccccc2)CC1`, 28.7%.
As to `Cc1ccccc1CN1CCN(c2ncnc3c2NC(=O)CN3)CC1`, the INHIBITION is recorded as -4.76%.
On to `NC(=O)CC1CCCN(C(=O)NCC2(c3cccs3)CCCC2)C1` (stereo not drawn), for which the INHIBITION is -9.51%.
Turning to `c1cnc(NCc2cncc3c2CCN(Cc2cccnc2)C3)nc1`, the INHIBITION is given as 12.4%.
Take `Cn1ccnc1C(O)c1ccccc1N1CCN(Cc2ccsc2)CC1` (stereo not drawn): the INHIBITION amounted to 53.75%.
